In PubChem BioAssay (NCATS):
Results filed as inconclusive are left out. Where a call stands in place of a potency, no number is given. Activity calls are given as the source filed them. Calls come from the whole dose curve; as a rule, active = well fitted curve in the direction sought with a large enough effect; inconclusive = small, poorly fitted or top-dose-only effect, or another doubt; inactive = no such curve, though single readings can be large; an effect the other way counts as inactive or inconclusive.

Experiments:
[1] = test system: MKL-2; test: qHTS assay to identify novel small-molecules to repurpose for Merkel cell carcinoma treatment (AID 1296009); conditions: MCC and control cell lines, CellTiter-Glo viability, 72 h; series mostly up to 46 µM; note: nearly all actives have a fitted effect of over 60% in size; note: potency is the fitted concentration of half-maximal effect
In short: (§1)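 Cells were incubated with compound for 72 hr at 37 degree celsius before CellTiter-Glo addition. Luminescence was normalized with no-cell wells as full cytotoxicity and DMSO as baseline.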

[2] = test system: NIH3T3; test: as above; conditions: MCC and control cell lines, CellTiter-Glo viability, 72 h; at 44.8 µM (top of the series) unless noted
In short: as §1

[3] = test system: UISO; test: as above; conditions: MCC and control cell lines, CellTiter-Glo viability, 72 h; series mostly up to 46 µM
In short: as §1

[4] = test system: WaGa; test: as above; conditions: MCC and control cell lines, CellTiter-Glo viability, 72 h; series mostly up to 46 µM
In short: as §1

[5] = test system: C33A; test: Primary qHTS to identify gynecologic anti-cancer compounds using libraries of approved drugs and bioactive compounds (AID 1345084); conditions: Gynecologic cancer cell panel viability, ATPlite luminescence, 48 h; series mostly up to 57.5 µM; note: nearly all actives have a fitted effect of over 55% in size
In short: (§2)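 Cytotoxicity screen measuring ATP content by luciferase luminescence. Each compound is applied at five concentrations for 48 h at 37 C with 5% CO2.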

[6] = test system: CAOV3; test: as above; conditions: Gynecologic cancer cell panel viability, ATPlite luminescence, 48 h; series mostly up to 57.5 µM
In short: as §2

[7] = test system: CASKI; test: as above; conditions: Gynecologic cancer cell panel viability, ATPlite luminescence, 48 h; series mostly up to 57.5 µM
In short: as §2

[8] = test system: Es-2; test: as above; conditions: Gynecologic cancer cell panel viability, ATPlite luminescence, 48 h; series mostly up to 57.5 µM
In short: as §2

[9] = test system: HeLa; test: as above; conditions: Gynecologic cancer cell panel viability, ATPlite luminescence, 48 h; series mostly up to 57.5 µM
In short: as §2

[10] = test system: Hek293T; test: as above; conditions: Gynecologic cancer cell panel viability, ATPlite luminescence, 48 h, control line for the selectivity index; series mostly up to 57.5 µM
In short: as §2

Row | Structure (SMILES) | Potency [1] | outcome [2] | Potency [3] | Potency [4] | Potency [5] | Potency [6] | Potency [7] | Potency [8] | Potency [9] | Potency [10]
1 | CCCCCCCCCC(=O)N[C@@H](Cc1c[nH]c2ccccc12)C(=O)N[C@H](CC(N)=O)C(=O)N[C@@H](CC(=O)O)C(=O)N[C@@H]1C(=O)NCC(=O)N[C@@H](CCCN)C(=O)N[C@@H](CC(=O)O)C(=O)N[C@H](C)C(=O)N[C@@H](CC(=O)O)C(=O)NCC(=O)N[C@H](CO)C(=O)N[C@@H]([C@@H](C)CC(=O)O)C(=O)N[C@@H](CC(=O)c2ccccc2N)C(=O)O[C@@H]1C | inactive | inactive | inactive | inactive | inactive | inactive | inactive | inactive | inactive | inactive
2 | O=c1[nH]c(=O)n(C2CCCO2)cc1F (stereo not given) | inactive | – | inactive | – | – | – | – | – | – | –
3 | Nc1ccc(S(=O)(=O)Nc2ncccn2)cc1 | inactive | inactive | inactive | inactive | – | – | – | – | – | –
4 | CCOc1ccccc1OCCNC(C)Cc1ccc(OC)c(S(N)(=O)=O)c1 (stereo not given) | inactive | inactive | inactive | inactive | inactive | inactive | inactive | inactive | inactive | inactive
5 | O=C(C=Cc1cccnc1)NCCCCC1CCN(C(=O)c2ccccc2)CC1 | 20.9 nM (active) | – | 0.0209 µM (active) | 0.0166 µM (active) | – | – | – | – | – | –
6 | O=C1CCC[C@@H]2[C@H]3CCC[N+]4([O-])CCC[C@@H](CN12)[C@@H]34 (stereo not given in full) | inactive | inactive | inactive | inactive | inactive | inactive | inactive | inactive | inactive | inactive
7 | Cc1ccc(NC(=O)C2(c3ccc4c(c3)OC(F)(F)O4)CC2)nc1-c1cccc(C(=O)O)c1 | 26.4 nM (active) | inactive | – | – | inactive | inactive | inactive | inactive | inactive | inactive
8 | Cn1c(CNc2ccc(C(=N)N)cc2)nc2cc(C(=O)N(CCC(=O)O)c3ccccn3)ccc21 | inactive | inactive [at 17.4 µM] | inactive | inactive | inactive | inactive | inactive | inactive | inactive | inactive
9 | O=C(NC1CCNCC1)c1[nH]ncc1NC(=O)c1c(Cl)cccc1Cl | 833 nM (active) | – | 1.32 µM (active) | – | – | – | – | – | – | –
10 | CC(=O)OCCN1C(=O)c2c(C)nc3ccc(S(=O)(=O)N4CCOCC4)cc3c2C1=O | inactive | – | inactive | inactive | – | – | – | – | – | –
11 | Clc1cccc(-n2nnnc2NCc2ccccc2Oc2ccccn2)c1Cl | inactive | inactive | inactive | inactive | inactive | – | inactive | inactive | inactive | inactive
12 | Nc1nc(NCCNc2ncc(-n3ccnc3)c(-c3ccc(Cl)cc3Cl)n2)ccc1[N+](=O)[O-] | inactive | inactive | inactive | inactive | – | – | inactive | inactive | – | inactive
13 | O=C(C=Cc1c(C(=O)O)[nH]c2cc(Cl)cc(Cl)c12)Nc1ccccc1 | inactive | – | inactive | inactive | – | – | – | – | – | –
14 | Cc1cnc(-c2cnc(NCCNc3ccc(C#N)cn3)nc2-c2ccc(Cl)cc2Cl)[nH]1 | inactive | inactive | – | inactive | – | inactive | inactive | inactive | – | inactive
15 | CNC(=O)c1ccc(N2C(=S)N(c3cnc(C#N)c(C(F)(F)F)c3)C(=O)C23CCC3)cc1F | 26400 nM (active) | inactive | – | 9.35 µM (active) | inactive | inactive | inactive | inactive | inactive | inactive
16 | Cc1ccc(-c2ncn(-c3ccc(Nc4nccc(-c5cccc(N6CCOCC6)c5)n4)cc3)n2)cn1 | 52.6 nM (active) | – | – | – | – | – | – | – | – | –
17 | CN(C)CCCN=c1c2ccccc2n(C)c2[nH]c(=O)n(C)c(=O)c12 | 14800 nM (active) | – | 20.9 µM (active) | 7.43 µM (active) | – | – | – | – | – | –
18 | COc1cc(C(C)C)c2c(c1)S(=O)(=O)N(COc1cc(=O)n3cccc(OCCN4CCCCC4)c3n1)C2=O | inactive | inactive | inactive | inactive | – | – | – | – | – | –
19 | C1Cc2[nH]nc(-c3nn[nH]n3)c2C1 | inactive | inactive | inactive | inactive | inactive | inactive | inactive | inactive | inactive | inactive
20 | Clc1ccc2ncc(-c3cccc(NC4CNC4)n3)n2c1 | inactive | inactive | – | – | inactive | inactive | inactive | inactive | inactive | inactive
21 | CC(C)[C@H](C(=O)Nc1ccc(C(=O)NO)cc1)c1ccccc1 | 833 nM (active) | – | 3.32 µM (active) | 0.662 µM (active) | – | – | – | – | – | –
22 | Cc1coc2c1C(=O)C(=O)c1c-2ccc2c1CCCC2(C)C | inactive | inactive | inactive | inactive | inactive | inactive | inactive | inactive | – | inactive
